# High-throughput results as filed in PubChem BioAssay.
# Autofluor counter: counter-screen for toxin protease inhibitors: compound fluorescence; compound autofluorescence counterscreen, microsphere flow cytometry; active compounds read high; fluorescence intensity (no concentration beside the values); hit rate 3.1% among 360,000; in the data active = fluorescence intensity above about 16000; inconclusive = no clear call, values can overlap the other calls
# BH1578 lux ind: inducers of Vibrio cholerae quorum light production without autoinducers, primary screen, BH1578 luxS cqsA deficient, single point. hit rate 0.16% among 350,000. activation, % at 18.7 µM. V. cholerae BH1578 lux reporter, luminescence, 6 h; in the data active = activation mostly above about 9.7%, no sharp cut-off; inconclusive = no clear call, values can overlap the other calls; inactive = mostly below about 3.7%
# Anthrax LF inh2: Bacillus anthracis LF protease inhibitors, primary screen, biochemical, multiplex microsphere, MLPCN library. inhibition, % at 10 µM. multiplex microsphere protease cleavage assay. hit rate 0.12% among 360,000. AID 588501, 2011. Lethal factor (Bacillus anthracis), P15917
# BoNT F protease: BoNT/F light chain protease inhibitors, primary screen, biochemical, flow cytometry, MLPCN library | Botulinum neurotoxin type F light chain protease (Clostridium botulinum) | Multiplex microsphere protease cleavage assay | inhibition, % at 10 µM | hit rate 0.22% among 360,000 | AID 588497, 2011; in the data active = inhibition above about 35%, passing the limit was not always enough; inconclusive = no clear call, values can overlap the other calls
# BoNT-A LC inh2: BoNT/A light chain protease inhibitors, primary screen, biochemical, flow cytometry, MLPCN library | Botulinum neurotoxin type A light chain protease (Clostridium botulinum A str. ATCC 3502) | multiplex microsphere protease substrate cleavage | inhibition, % at 10 µM | hit rate 0.17% among 360,000
# MazEF act: activators of E. coli MazEF toxin-antitoxin RNase, primary screen, biochemical, fluorescence, uHTS. Endoribonuclease toxin MazF (Escherichia coli (strain K12)), P0AE70. FAM/BHQ RNA-DNA oligo cleavage fluorescence, 5 h. activation, % at 20 µM. hit rate 0.32% among 350,000; in the data active = activation above about 50%
# Hits are given with their value; – = inactive; ? = inconclusive; · = no result given. Shown are actives, neighbours in structure and some others; about 3.9% of the full set was active somewhere. Cut-off read from the data, not from the text of the source, unless noted: active = inhibition above about 30%; inconclusive = no clear call, values can overlap the other calls; inactive = below that.
SMILES,Autofluor counter,BH1578 lux ind,Anthrax LF inh2,BoNT F protease,BoNT-A LC inh2,MazEF act
CN(C)c1nc2c(c(=O)n(C)c(=O)n2C)n1Cc1ccccc1,22117,–,–,–,–,–
CC(OC(=O)CNC(=O)C1CCCCC1)C(=O)NCc1ccccc1 (centres undefined),–,–,–,–,–,–
COc1cccc(C2=CC(c3ccc(N(C)C)cc3)n3nnnc3N2)c1 (centres undefined),16376,–,–,–,–,182
CC(C)CC1Nc2ncnc(N3CCCCC3)c2N(Cc2ccc(Br)cc2)C1=O (centres undefined),–,–,–,–,–,–
Cc1ccc(-n2ncc(C(=O)NCc3ccc4c(c3)OCO4)c2NC(=O)c2ccco2)cc1C,21894,–,–,–,?,–
CCN(CC)C(=S)Nc1ccc2nc3n(c(=O)c2c1)CCCCC3,–,–,–,–,–,–
C/C(=N\NC(=O)Cc1csc(N2CCOCC2)n1)c1ccc(Cl)c(Cl)c1,–,–,–,–,–,–
CCCOc1ccc(N2C(=O)CC(N(C(=O)c3ccco3)c3ccc(OCCC)cc3)C2=O)cc1 (centres undefined),16880,–,–,–,?,–
Cc1ccccc1NC(=O)c1cccc(S(C)(=O)=O)c1,–,–,–,–,–,–
CCNC(=O)C1(C)CCCN(C(=O)c2cc(-c3cccs3)oc2C)C1 (centres undefined),–,–,–,–,–,·
CCOC(=O)c1nn(-c2ccccc2)c(=O)cc1SC(C)CC (centres undefined),23432,–,–,–,–,–
Cc1ccc(C(=O)N2CCOCC2)cc1S(=O)(=O)N1CCOCC1,–,–,–,–,–,–
Cc1cc2cc(CN(Cc3ccc4c(c3)OCO4)C(=O)c3cnccn3)c3nnnn3c2cc1C,–,–,–,–,–,–
CCOc1ccc(NS(=O)(=O)N(C)C)cc1,–,–,–,–,–,–
Cc1ccc(CN2CCN(C(=O)c3ccco3)CC2)cc1,–,–,–,–,–,–
N=c1c2c(n(Cc3ccc(F)cc3)c3c1CCC3)CCCC2,–,–,–,–,–,–
Cc1ccccc1NC(=O)c1c(F)c(F)c(F)c(F)c1F,16318,–,–,–,–,–
CC(=O)Nc1ccc(NC(=O)CSc2nnc(CC(C)O)n2-c2ccccc2)cc1 (centres undefined),–,–,–,?,–,–
COc1ccc(NC(=O)CSc2nnc(-c3ccccn3)n2-c2ccccc2)cc1OC,20651,–,–,–,–,–
COc1ccc(CNC(=O)Cn2cnc3c(=O)n(C)c(=O)n(C)c32)cc1,21079,–,–,–,–,–
Cc1ccc(-n2ncc3c2CCCC3NC(=O)CCn2ccnc2C)cc1C (centres undefined),–,–,–,–,–,–
CCCCNC(=O)c1ccc(CS(=O)(=O)c2cccc(C(F)(F)F)c2)o1,21163,–,–,–,–,–
CCc1ccc(CN2CCC(Oc3cc(C(=O)NC4CC4)ccc3OC)CC2)cc1,–,–,–,–,–,–
COc1ccc2cc([C@H](C)C(=O)N(C)Cc3ccccc3N3CCCC3)ccc2c1,21814,–,–,–,–,–
Cc1nc(SCC(=O)N2CCC(Cc3ccccc3)CC2)[nH]c(=O)c1C,–,–,–,–,–,–
SMILES,Autofluor counter,BH1578 lux ind,Anthrax LF inh2,BoNT F protease,BoNT-A LC inh2,MazEF act
COc1ccc(C(C)C)cc1-c1cncc(NC(C)=O)n1,–,–,–,–,–,·
CCCCn1c(O)c(/C=C2\C=Nc3ccccc32)c(=O)[nH]c1=O,–,–,–,–,–,254.7
COC(=O)c1cc(=O)c2c(ccc3oc(=O)ccc32)[nH]1,–,·,–,–,–,·
COc1cc(NC(=O)C/C(C)=N/NC(=O)C(=O)NCCO)c(OC)cc1Cl,–,–,–,–,–,–
O=c1c2c(nc3c(-c4cccc(Br)c4)c[nH]n13)CCCC2,16678,–,–,–,–,–
C=CCSc1nnc(-c2c[nH]c3ccccc23)n1CCOC,22750,–,–,–,–,–
CC(Oc1ccccc1)C(=O)N(CCC1=CCCCC1)c1c(N)n(Cc2ccccc2)c(=O)[nH]c1=O (centres undefined),–,23,–,–,–,–
